Assay results from PubChem BioAssay (EPA / NIEHS).
Results filed as inconclusive are left out. Activity calls are given as the source filed them. The calls were made as follows: active = hit-call score of the fitted dose curve at least 0.9, where 1 is the maximum; inconclusive = response in the unintended direction; inactive = score below 0.9.

target: Estrogen receptor (Homo sapiens) (UniProt P03372); assay: NVS_NR_hER: NovaScreen (NVS) Nuclear Receptor Binding Assay for human Estrogen Receptor (ER) (AID 2283348)
Sequence (P03372 whole entry, looked up, the tested form may be a part): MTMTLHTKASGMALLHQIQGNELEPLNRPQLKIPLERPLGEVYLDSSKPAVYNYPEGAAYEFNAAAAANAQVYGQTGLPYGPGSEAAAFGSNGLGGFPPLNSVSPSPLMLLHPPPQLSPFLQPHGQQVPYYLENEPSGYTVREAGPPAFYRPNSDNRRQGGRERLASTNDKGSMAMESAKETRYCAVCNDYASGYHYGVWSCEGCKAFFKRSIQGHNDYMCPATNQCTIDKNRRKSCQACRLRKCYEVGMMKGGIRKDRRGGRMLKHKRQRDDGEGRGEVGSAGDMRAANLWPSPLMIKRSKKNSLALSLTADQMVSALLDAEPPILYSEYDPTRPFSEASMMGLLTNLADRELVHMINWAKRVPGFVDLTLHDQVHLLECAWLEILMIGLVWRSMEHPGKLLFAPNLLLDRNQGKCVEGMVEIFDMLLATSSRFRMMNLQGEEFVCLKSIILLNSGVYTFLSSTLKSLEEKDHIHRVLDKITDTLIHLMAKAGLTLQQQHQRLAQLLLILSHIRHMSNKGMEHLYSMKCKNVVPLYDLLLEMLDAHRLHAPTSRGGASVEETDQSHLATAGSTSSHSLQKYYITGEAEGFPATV
How it was run: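 Scintillation signal from bound radioligand was measured 18 hours after chemical addition to cell-free MCF7 protein extracts, with DMSO as baseline. Activity was scored as signal loss; compounds ran first at 25 uM in duplicate.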

Structure (SMILES)	outcome
O=C(Nc1ccc(Br)cc1)c1cc(Br)cc(Br)c1O	inactive
CCCCC(CC)C(=O)Cl (stereo unspecified)	inactive
Nc1ccc(Br)cc1	inactive
OC(c1ccc(Cl)cc1)(c1ccc(Cl)cc1)c1cccnc1	inactive
O=C(NC(=O)c1c(F)cccc1F)Nc1cc(Cl)c(Oc2ncc(C(F)(F)F)cc2Cl)c(Cl)c1	inactive
CCCCCCCCCCCCBr	inactive
O=S1OC[C@@H]2[C@H](CO1)[C@]1(Cl)C(Cl)=C(Cl)[C@@]2(Cl)C1(Cl)Cl (stereo partly specified)	inactive
O=C(Cl)OCCOCCOC(=O)Cl	inactive
O=S(=O)(Oc1ccc(Cl)cc1)c1ccc(Cl)cc1	inactive
C=CC(=O)OCC(COC(=O)C=C)(COC(=O)C=C)COC(=O)C=C	inactive

target: Estrogen receptor (Homo sapiens) (UniProt P03372); assay: OT_ER_ERaERa_1440: Odyssey Thera (OT) 24-hour HEK293T Protein-Complementation Assay for Estrogen Receptor-alpha/-alpha Homodimer (AID 2283349);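 also: hits raise fluorescence above DMSO for agonists and antagonists alike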
How it was run: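 Protein-fragment complementation between two human ERα ligand-binding domains (aa 310-547) in stably transfected HEK293T cells was monitored after 24 h treatment, using fluorescence intensity relative to vehicle controls.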

Structure (SMILES)	outcome
O=C(O)COc1ccc(Cl)cc1	inactive
O=C(NC(=O)c1c(F)cccc1F)Nc1cc(Cl)c(OC(F)(F)C(F)C(F)(F)F)cc1Cl (stereo unspecified)	inactive
N#Cc1cccnc1	inactive
CCCCCCCCCCCCN(C)C	inactive
CCN(CCO)CCO	inactive
CCOc1ccc(N)cc1	inactive
O=C(NC(=O)c1c(F)cccc1F)Nc1ccc(Cl)cc1	inactive
O=S1OC[C@@H]2[C@H](CO1)[C@]1(Cl)C(Cl)=C(Cl)[C@@]2(Cl)C1(Cl)Cl (stereo partly specified)	inactive
Cc1cc(Cl)ccc1OC(C)C(=O)O (stereo unspecified)	inactive
CCCSP(=S)(OCC)Oc1ccc(SC)cc1 (stereo unspecified)	inactive
C=CCN=C=S	inactive
O=CCCl	inactive

target: Estrogen receptor (Homo sapiens) (UniProt P03372); assay: OT_ER_ERaERa_0480: Odyssey Thera (OT) 8-hour HEK293T Protein-Complementation Assay for Estrogen Receptor-alpha/-alpha Homodimer (AID 2283351);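 also: rise in fluorescence from reassembled reporter fragments on ERα LBD homodimer in nucleus or whole cell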
How it was run: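 HEK293T cells stably expressing the human ERα ligand-binding domain (aa 310-547) as a homodimer PCA were dosed with compound for 8 h. Gain of fluorescence intensity versus DMSO vehicle was read by laser scanning cytometry.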

Structure (SMILES)	outcome
O=C(O)COc1ccc(Cl)cc1	inactive
O=C(NC(=O)c1c(F)cccc1F)Nc1cc(Cl)c(OC(F)(F)C(F)C(F)(F)F)cc1Cl (stereo unspecified)	inactive
N#Cc1cccnc1	inactive
CCCCCCCCCCCCN(C)C	inactive
CCN(CCO)CCO	inactive
CCOc1ccc(N)cc1	inactive
O=C(NC(=O)c1c(F)cccc1F)Nc1ccc(Cl)cc1	inactive
O=S1OC[C@@H]2[C@H](CO1)[C@]1(Cl)C(Cl)=C(Cl)[C@@]2(Cl)C1(Cl)Cl (stereo partly specified)	inactive
Cc1cc(Cl)ccc1OC(C)C(=O)O (stereo unspecified)	inactive
CCCSP(=S)(OCC)Oc1ccc(SC)cc1 (stereo unspecified)	inactive
C=CCN=C=S	inactive
O=CCCl	inactive

target: Estrogen receptor (Homo sapiens) + Estrogen receptor beta (Homo sapiens) (UniProt P03372+Q92731); assay: OT_ER_ERaERb_0480: Odyssey Thera (OT) 8-hour HEK293T Protein-Complementation Assay for Estrogen Receptor-alpha/-beta Heterodimer (AID 2283352)
Sequence (P03372 whole entry, looked up, the tested form may be a part): as above
Sequence (Q92731 whole entry, looked up, the tested form may be a part): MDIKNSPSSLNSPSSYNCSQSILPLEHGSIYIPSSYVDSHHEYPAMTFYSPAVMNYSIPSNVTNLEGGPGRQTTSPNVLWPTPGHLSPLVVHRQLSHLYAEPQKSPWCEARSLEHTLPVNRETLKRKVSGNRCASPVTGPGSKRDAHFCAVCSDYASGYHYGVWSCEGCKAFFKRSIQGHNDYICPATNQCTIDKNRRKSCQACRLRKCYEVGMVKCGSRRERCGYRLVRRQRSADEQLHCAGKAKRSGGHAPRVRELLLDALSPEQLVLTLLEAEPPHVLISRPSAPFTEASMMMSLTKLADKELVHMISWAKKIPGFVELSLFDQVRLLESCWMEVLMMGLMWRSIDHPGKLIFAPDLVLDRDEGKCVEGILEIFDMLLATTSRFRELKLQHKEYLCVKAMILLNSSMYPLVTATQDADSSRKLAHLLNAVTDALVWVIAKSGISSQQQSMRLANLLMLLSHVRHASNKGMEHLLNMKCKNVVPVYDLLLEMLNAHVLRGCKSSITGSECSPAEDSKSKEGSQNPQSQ
How it was run: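 Increase in mean fluorescence intensity, measured by laser scanning plate cytometry, reported ER-alpha/ER-beta LBD complementation in HEK293T cells after 8 h chemical exposure. DMSO served as baseline; basal signal is low, punctate and cytoplasmic.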

Structure (SMILES)	outcome	AC50
O=C(O)COc1ccc(Cl)cc1	inactive	–
O=C(NC(=O)c1c(F)cccc1F)Nc1cc(Cl)c(OC(F)(F)C(F)C(F)(F)F)cc1Cl (stereo unspecified)	inactive	–
CCCCCCCCCCCCN(C)C	inactive	–
CCN(CCO)CCO	inactive	–
CCOc1ccc(N)cc1	inactive	–
O=C(NC(=O)c1c(F)cccc1F)Nc1ccc(Cl)cc1	inactive	–
Cc1cc(Cl)ccc1OC(C)C(=O)O (stereo unspecified)	inactive	–
CCCSP(=S)(OCC)Oc1ccc(SC)cc1 (stereo unspecified)	–	22.7 µM (active)
O=CCCl	inactive	–

target: Androgen Receptor/SRC-1 Co-activator, AR (gene 367) (UniProt P10275); assay: OT_AR_ARSRC1_0960: Odyssey Thera (OT) 16-hour HEK293T Protein-Complementation Assay for Androgen Receptor/SRC-1 Co-activator (AID 2283353);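 also: actives raise the signal above DMSO so potency reflects increased AR and SRC-1 complex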
Sequence (P10275 whole entry, looked up, the tested form may be a part): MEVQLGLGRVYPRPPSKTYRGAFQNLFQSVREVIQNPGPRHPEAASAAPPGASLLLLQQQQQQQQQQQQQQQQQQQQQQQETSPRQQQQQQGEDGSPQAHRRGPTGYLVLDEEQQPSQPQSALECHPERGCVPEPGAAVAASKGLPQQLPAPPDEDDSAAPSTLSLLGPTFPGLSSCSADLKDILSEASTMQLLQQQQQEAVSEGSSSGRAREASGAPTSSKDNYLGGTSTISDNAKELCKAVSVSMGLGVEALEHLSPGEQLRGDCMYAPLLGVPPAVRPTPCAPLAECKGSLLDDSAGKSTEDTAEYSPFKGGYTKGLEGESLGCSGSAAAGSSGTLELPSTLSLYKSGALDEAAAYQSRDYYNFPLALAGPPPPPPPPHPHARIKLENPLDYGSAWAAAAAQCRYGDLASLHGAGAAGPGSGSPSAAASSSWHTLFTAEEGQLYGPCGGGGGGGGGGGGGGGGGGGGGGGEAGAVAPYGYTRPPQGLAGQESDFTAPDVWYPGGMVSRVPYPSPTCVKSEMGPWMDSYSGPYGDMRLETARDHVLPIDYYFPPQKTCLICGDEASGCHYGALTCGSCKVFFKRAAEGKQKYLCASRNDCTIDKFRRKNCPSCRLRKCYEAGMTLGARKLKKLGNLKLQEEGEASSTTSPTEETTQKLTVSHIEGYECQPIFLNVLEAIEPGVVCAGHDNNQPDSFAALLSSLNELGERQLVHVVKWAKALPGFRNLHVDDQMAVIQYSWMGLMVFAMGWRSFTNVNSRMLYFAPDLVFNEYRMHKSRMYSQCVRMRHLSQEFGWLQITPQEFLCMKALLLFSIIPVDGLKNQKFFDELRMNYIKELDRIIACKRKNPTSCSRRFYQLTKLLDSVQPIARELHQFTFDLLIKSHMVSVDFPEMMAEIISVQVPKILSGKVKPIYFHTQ
How it was run: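 HEK293T cells stably expressing AR and SRC-1 fused to split Venus YFP fragments via (Gly4Ser)2 linkers were dosed for 16 h. Nuclear/cytoplasmic fluorescence ratio at 488 nm, ≥400 cells per image, fitted for gain of signal versus DMSO.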

Structure (SMILES)	outcome
O=C(NC(=O)c1c(F)cccc1F)Nc1cc(Cl)c(OC(F)(F)C(F)C(F)(F)F)cc1Cl (stereo unspecified)	inactive
Cc1cc(Cl)ccc1OCCCC(=O)O	inactive
C=CC(Cl)CCl (stereo unspecified)	inactive
COCCl	inactive
O=S1OC[C@@H]2[C@H](CO1)[C@]1(Cl)C(Cl)=C(Cl)[C@@]2(Cl)C1(Cl)Cl (stereo partly specified)	inactive
O=C(O)COc1cc(Cl)c(Cl)cc1Cl	inactive

target: Androgen Receptor/SRC-1 Co-activator, AR (gene 367) (UniProt P10275); assay: OT_AR_ARSRC1_0480: Odyssey Thera (OT) 8-hour HEK293T Protein-Complementation Assay for Androgen Receptor/SRC-1 Co-activator (AID 2283354);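 also: hits raise the complementation signal above DMSO so AC50 marks enhancers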
How it was run: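 Measures AR/SRC-1 binding by Venus YFP fragment complementation in HEK293T stable lines at 8 h post-dose. Imaging quantifies the 488nm nucleus/cytoplasm ratio in ≥400 cells; DMSO defines baseline.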

Structure (SMILES)	outcome
O=C(NC(=O)c1c(F)cccc1F)Nc1cc(Cl)c(OC(F)(F)C(F)C(F)(F)F)cc1Cl (stereo unspecified)	inactive
Cc1cc(Cl)ccc1OCCCC(=O)O	inactive
C=CC(Cl)CCl (stereo unspecified)	inactive
O=S1OC[C@@H]2[C@H](CO1)[C@]1(Cl)C(Cl)=C(Cl)[C@@]2(Cl)C1(Cl)Cl (stereo partly specified)	inactive
O=C(O)COc1cc(Cl)c(Cl)cc1Cl	inactive

target: Estrogen receptor beta (Homo sapiens) (UniProt Q92731); assay: OT_ER_ERbERb_0480: Odyssey Thera (OT) 8-hour HEK293T Protein-Complementation Assay for Estrogen Receptor-beta/-beta Homodimer (AID 2283357);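 also: active means signal gain over DMSO baseline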
Sequence (Q92731 whole entry, looked up, the tested form may be a part): as the sequence (Q92731 whole entry, looked up, the tested form may be a part) above
How it was run: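 Cells (HEK293T, stable ER-beta LBD PCA pair) are treated 8 hours, fixed and Draq5-stained; signal is fluorescence intensity increase relative to vehicle, fitted in the gain direction.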

Structure (SMILES)	outcome	AC50
O=C(NC(=O)c1c(F)cccc1F)Nc1cc(Cl)c(OC(F)(F)C(F)C(F)(F)F)cc1Cl (stereo unspecified)	inactive	–
N#Cc1cccnc1	inactive	–
Cc1cc(Cl)ccc1OCCCC(=O)O	inactive	–
CCC[CH2][Sn]([CH2]CCC)([CH2]CCC)[CH2]CCC	inactive	–
O=[N+]([O-])c1ccccc1O	inactive	–
CCCCCCCCCCCCN(C)C	–	76.5 µM (active)
CC(C)(C)c1ccccc1O	–	50 µM (active)
C=CC(Cl)CCl (stereo unspecified)	inactive	–
COCCl	inactive	–
CCOc1ccc(N)cc1	inactive	–
Oc1c(Cl)cc(Cl)cc1Cl	inactive	–
Cc1cc(Cl)ccc1OC(C)C(=O)O (stereo unspecified)	inactive	–
Cc1cc(Cl)ccc1O	–	66.5 µM (active)
CCCSP(=S)(OCC)Oc1ccc(SC)cc1 (stereo unspecified)	inactive	–
Nc1ncn[nH]1	inactive	–
O=CCCl	inactive	–
Cc1cc(C)cc(C)c1	inactive	–
